Here are results for twelve molecules from the supplement of paper PMC10811239.

The subject of assay [1] is LEGO organoid PTCC (PTEN-/-; TP53-/-; CDKN2A-/-; CDKN2B-/-). In words: bioluminescence (viable cell) signal fold change after vs before treatment, normalised to DMSO (ratio); higher = more tumour cell growth / less inhibition. Conditions: 10 µM; treatment time 6 days. As for the experimental part: (§1)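 Luc2-labelled iPSC-derived glioblastoma-like organoids (LEGOs, genotypes PT = PTEN-/-;TP53-/-, PTCC = plus CDKN2A/B-/-, PTN = plus NF1-/-) were treated with 10 uM drug for 6 days (applied every other day) at 37 C. Bioluminescence imaging was done before treatment and 2 days after the last dose. BLI signals were normalised to the DMSO control on the same day and then to the pre-treatment signal (N=3).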

Assay [2] relates to LEGO organoid PTN (PTEN-/-; TP53-/-; NF1-/-). Described as above. Conditions: 10 µM; treatment time 6 days. On the procedure:
as §1

Consider `CCCCCCCCc1ccc(CCC(N)(CO)CO)cc1.Cl` [Fingolimod hydrochloride], for which the results for the bioluminescence in assay [1] and in assay [2] were 1.07 and 0.473, respectively.

For the molecule `CN1C(C(=O)Nc2ccccn2)=C(O)c2ccccc2S1(=O)=O` [Piroxicam], the bioluminescence was found to be 1.65 in assay [1] and 1.14 in assay [2].

Consider `Cc1cc(C)nc(NS(=O)(=O)c2ccc(N)cc2)n1` [Sulfamethazine], for which the bioluminescence in assay [1] turned out to be 0.645; in assay [2] it was 1.03.

With `Cl.Clc1cccc(Cl)c1NC1=NCCN1` [Clonidine hydrochloride], the bioluminescence in assay [1] is 1.29; in assay [2], 0.76.

On to `Cl.O=C1c2cccc3c2[C@H](CCC3)CN1[C@@H]1CN2CCC1CC2` [Palonosetron hydrochloride], for which the bioluminescence in assay [1] came to 0.952; in assay [2] it was 1.4.

In the case of `CNS(=O)(=O)CCc1ccc2[nH]cc(C3CCN(C)CC3)c2c1.Cl` [Naratriptan hydrochloride], the values for the bioluminescence in assay [1] and in assay [2] were 0.859 and 1.2, respectively.

With `CN(C)CCC=C1c2ccccc2COc2ccccc21.Cl` [Doxepin hydrochloride], the bioluminescence worked out at 1.05 in assay [1] and 0.742 in assay [2].

Turning to `CC(=O)[C@H]1CC[C@H]2[C@@H]3CCC4=CC(=O)CC[C@]4(C)[C@H]3CC[C@]12C` [Progesterone], the bioluminescence in assay [1] amounted to 0.682; in assay [2], 1.12.

For `Cl.O=C1CC2(CCCC2)CC(=O)N1CCCCN1CCN(c2ncccn2)CC1` [Buspirone hydrochloride], the bioluminescence is 1.47 in assay [1] and 0.759 in assay [2].

In the case of `CC(=O)Nc1ccc(O)cc1` [Acetaminophen], the bioluminescence in assay [1] was determined as 0.686; in assay [2] it was 0.918.

On to `O=C1[N-]C(=O)C(c2ccccc2)(c2ccccc2)N1.[Na+]` [Phenytoin sodium], for which the bioluminescence was determined as 1.45 in assay [1] and 0.866 in assay [2].

On to `NC(=O)OCC(COC(N)=O)c1ccccc1` [Felbamate], for which the values for the bioluminescence in assay [1] and in assay [2] were 3.87 and 0.547, respectively.
